# Screening results from PubChem.
# HepG2 viability: kills HepG2 cells in TGF-b inhibitor counter-screen | 410,000 compounds, 0.76% hits | Potency, µM (series often up to 46.1 µM), without a hit: at the highest dose activity change, negative = cytotoxicity, usual class: cytotoxic | AID 588856 | HepG2 CAGA-GFP viability, ATP luminescence, 18 h
#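 CellTiter-Glo luminescence gave cytotoxicity after 18 hours at 37 degrees C. The cells were HepG2 CAGA-GFP in 1% FBS DMEM, stimulated with 500 pg/mL TGF-beta after compound addition. %Activity was normalised to no-cell wells (complete cell-killing) and DMSO (no toxicity), and curves were fitted and classified.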
# HT1080NT lethal: kills 2HG-producing HT-1080-NT fibrosarcoma cells; HT-1080-NT fibrosarcoma viability, CellTiter-Glo ATP luminescence, 48 h; Potency, µM (titrated, usually from 46.1 µM), for inactives: top-dose activity, negative = less viability, most hits filed as cytotoxic; 360,000 compounds, 1.6% hits;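 also: NT is the 2HG producing partner of a matched IDH1 knockdown line; 0% = DMSO-treated cells and -100% = media-only wells without cells; nearly all actives have a fitted effect of over 55% in size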
#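 HT-1080-NT; 750 cells/well; 5% FBS RPMI; 48 h compound, 37 degrees C; CellTiter-Glo luminescence; curve fitting and curve-class assignment.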
# HT1080 IDH1KD tx: HT-1080 IDH1 knockdown cell toxicity (counter line); Potency, µM (top dose mostly 46.1 µM), inactives show top-dose activity, negative = toxicity, actives largely listed as cytotoxic; AID 686971; 360,000 compounds, 2% hits; HT-1080 IDH1 knockdown viability, ATP luminescence, 48 h;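 also: 0% = DMSO wells and -100% = cell-free medium wells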
#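 % activity derives from luminescence (CellTiter-Glo), normalised to DMSO and no-cell wells. HT-1080-IDH1KD cells, 750/well, had 48 h compound exposure at 37 °C.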
# TDP1 cell noCPT: qHTS for Inhibitors of human tyrosyl-DNA phosphodiesterase 1 (TDP1): qHTS in cells in absence of CPT. 420,000 compounds, 15% hits. DT40 Tdp1-/- hTDP1 cells, no CPT, ATP luminescence, 48 h. Potency, µM (titrated, usually from 46.2 µM), without a hit: at the top dose activity change, negative = growth inhibition, actives largely listed as inhibitors. AID 686978, 2013; also: % is scaled to controls: 0 for no effect and ±100 for the full control effect; nearly all actives have a fitted effect of over 55% in size
#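 Readout: luminescence from CellTiter-Glo after 30 min in the dark at RT. Cells: DT40 Tdp1-/- with stable hTDP1, 400/well. Exposure: compounds alone, ≥48 hr, 37 °C.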
# TGFb SMAD3 inh: blocks TGF-b signaling; HepG2 CAGA-GFP TGF-b/SMAD3 reporter, GFP fluorescence, 18 h; TGF-beta stimulated, 500 pg/mL final; Potency, µM (highest dose often 46.1 µM), without a hit: at the top dose activity, negative = inhibition, hits mostly inhibitors; 410,000 compounds, 1.2% hits; also: % is scaled to controls: 0 for no effect and ±100 for the full control effect; nearly all actives have a fitted effect of over 65% in size
#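 Inhibition was scored as loss of TGF-beta-induced (500 pg/mL final, 18 hours, 37 degrees C) GFP in HEPG2 cells carrying a CAGA-GFP reporter, in DMEM with 1% FBS. Well GFP was summed per cell; Activity was normalised to unstimulated and stimulated DMSO wells, then concentration-response fitting.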
# DT40 TDP1 CPT: DT40-hTDP1 cell growth loss with CPT; 420,000 compounds, 12% hits; chicken DT40 Tdp1-/-;hTDP1 cells + 20 nM CPT, ATP luminescence, 48 h; Potency, µM (highest dose often 46.2 µM), for inactives: at the top dose activity change, negative = growth inhibition, usual class: inhibitors; also: % is scaled to controls: 0 for no effect and ±100 for the full control effect; nearly all actives have a fitted effect of over 55% in size
#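 Chicken DT40 Tdp1-/- cells stably complemented with human TDP1 were seeded at 400 cells/well in medium containing 20 nM camptothecin, exposed to pin-transferred compounds, and grown at 37 °C for at least 48 hr. Viability was read as ATP luminescence.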
# An asterisk follows results filed as active; u = inconclusive; x = no result given; [ ] = another dose, or the depositor's remark. Rows were chosen to be rich in hits. Some 17% of all compounds tested hit in one or more screens of this group. Calls follow the shape of the dose curve; as a rule, active = well fitted curve in the direction sought with a large enough effect; inconclusive = small, poorly fitted or top-dose-only effect, or another doubt; inactive = no such curve, though single readings can be large; an effect the other way counts as inactive or inconclusive. Potency is read from the fitted curve at half-maximal effect.
SMILES,HepG2 viability,HT1080NT lethal,HT1080 IDH1KD tx,TDP1 cell noCPT,TGFb SMAD3 inh,DT40 TDP1 CPT
COc1ccc2oc(C(=O)NCc3ccccc3CN3CCCC3)c(C)c2c1,-17.9%,-5.5%,-10.1%,u,-2.3%,20.6µM*
c1ccc2c(N3CCNCC3)nc(-c3ccc4c(c3)OCO4)nc2c1,x,x,x,20.6µM*,x,u
CCOc1ccc(N2C(=O)CC(SCc3nc4ccccc4[nH]3)C2=O)cc1 (stereo not drawn),1.7%,-5.5%,13.3%,u,-2.2%,16.4µM*
O=C(Nc1ccc(F)c(Cl)c1)c1cc(C2CCCN(C(=O)c3cccs3)C2)on1 (stereo not drawn),-35.6%,-14.5%,-21.7%,u,-1.0%,u
COc1cccc(NC(=O)CN(C)C(=O)c2cc(-c3ccccc3)nc3ccc(C)cc23)c1,-5.4%,u,-10.9%,10.3µM*,10.6%,13µM*
Cc1ccccc1-c1nc(CN2CCCC(C(=O)NCc3cccnc3)C2)c(C)o1 (stereo not drawn),-19.3%,-7.4%,-13.2%,16.4µM*,-0.1%,23.1µM*
Nc1nc(-c2ccco2)nc(N2CCCCC2)n1,0.1%,-0.8%,1.5%,-0.8%,-3.9%,-2.3%
COc1cccc2oc3ccc(C#Cc4ccccn4)cc3c(=O)c12,-33.4%,-0.2%,-4.0%,u,-23.2%,11.6µM*
O=S(=O)(c1ccccc1)c1nc(-c2ccccc2)oc1N1CCCC1,-11.3%,16.8%,17.3%,-7.6%,-18.3%,-0.9%
CNc1ccccc(C(=O)/C=C/c2ccccc2OC)c1=O,-12.8%,-9.8%,-21.6%,14.6µM*,u,18.4µM*
OCCNCc1cc(Br)ccc1OCc1ccccc1Cl,-52.2%,u,u,20.6µM*,u,20.6µM*
CC(Sc1nnc2n1CCCCC2)C(=O)Nc1ccc(S(N)(=O)=O)cc1 (stereo not drawn),0.0%,3.9%,14.4%,0.0%,11.5%,-7.7%
COC(=O)c1cc2oc3ccccc3c2n1CC(=O)Nc1ccc(C)cc1Cl,-13.3%,x,x,-15.8%,11.4%,-18.7%
CCOc1ncccc1C(=O)Nc1ccc(Cl)c(S(=O)(=O)N2CCCC2)c1,15.7%,-0.9%,12.4%,20.6µM*,16.0%,20.6µM*
COc1cccc(CNC(=O)C2CCN(S(=O)(=O)c3ccc4c(c3)CCCN4C(C)=O)CC2)c1,-0.5%,x,x,u,12.6%,u
CC(C)(O)C#Cc1ccc(C(=O)Nc2ccc3c(c2)OCO3)s1,-3.1%,u,7.31µM*,-14.7%,0.1%,u
CCc1cccc(C)c1NC(=O)CN1C(=O)C2(SCC(=O)N2c2cccc(F)c2)c2ccccc21 (stereo not drawn),3.2%,x,x,-22.6%,-4.6%,-29.2%
Cc1ccccc1C(=O)N1c2ccccc2OCC1C(C)(C)C (stereo not drawn),-2.0%,-1.1%,-5.7%,20.6µM*,-2.5%,u
Cc1c(C(=O)NCCN2CCOCC2)cnn1-c1nccc(-c2cc3ccccc3o2)n1,x,x,x,-18.4%,x,-17.2%
CCc1ccc2oc(=O)cc(CN3CCCCC3)c2c1,-8.7%,12.6%,7.4%,7.3%,0.0%,-25.9%
COCC(=O)N1CCC2(CCN(Cc3ccccc3)CC2)CC1,x,x,x,-0.1%,x,-2.3%
O=C(c1ccc(F)cc1F)N1CCC(c2noc(-c3ccc(S(=O)(=O)N4CCCC4)cc3)n2)CC1,-2.7%,x,x,u,2.0%,-0.5%
COc1cc(/C=C/C(=O)OCC(=O)NC(C)c2ccccc2)cc(OC)c1OC (stereo not drawn),-5.2%,0.3%,4.8%,-22.2%,-3.3%,11.1%
CCNC(=O)NC(=O)C(C)Sc1nc2ccccc2n1CC(C)C (stereo not drawn),-10.6%,-9.0%,-9.5%,16.4µM*,-0.3%,18.4µM*
